Measurements reported in PubChem BioAssay AID1850 (Southern Research Specialized Biocontainment Screening …, 2009).
“And” between values parts separate entries of the source, which are not always exact repeats. Equal entries are not always repeated. Hit rate of the full screen: of about 310,000 compounds, about 1,000 (0.32%) were called active. Not all results are given here. Results with a measured potency or affinity are listed apart. Unmarked numbers belong to inactive results. How the calls were made is not given here.

Experiment: PhoP regulon inhibitors, Salmonella typhi PhoP promoter GFP reporter, confirmatory (AID 1850);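 further: 0% = induced wells with vehicle and 100% = uninduced wells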
Conditions: fluorescence, 4 h, at 50 µM, hits give high values

| SMILES | inhibition |
| --- | --- |
| CC(C)(C)C(=O)Nc1ccnn1C1CCN(C(=O)c2ccc(Cl)cc2F)CC1 | -1.83% |
| Cc1cc(OCc2nc(-c3cccnc3)no2)c(C)cc1Br | -4.41% |
| O=C1[C@@H]2Cc3c([nH]c4ccccc34)C(c3cccc(Br)c3)N2C(=O)CN1C1CCN(Cc2ccccc2)CC1 (stereo partly drawn) | 0.55% |
| CCOc1cc(C(=O)Nc2ccccc2N2CCOCC2)ccc1OCC(=O)N1CCCCC1 | -2.04% |
| CC1Oc2cc3c(-c4c(O)cc(O)c5c(O)c6c(cc45)OC(C)C(C)C6=O)c(O)cc(O)c3c(O)c2C(=O)C1C (stereo not drawn) | 15.3% |
| C[C@@H]1Cc2c(O)c(O)cc(O)c2C(=O)O1 | 6.45% |
| Cc1cnc(C(=O)NC2CC(C)(C)Cc3c2cnn3-c2cccc(F)c2)cn1 (stereo not drawn) | -5.99% |
| NC(=O)c1ccc(SCC(=O)OCC(=O)NCc2ccco2)c([N+](=O)[O-])c1 | -1.63% |
| Nc1nnc(-c2ccccc2)c(-c2ccccc2)n1 | -9.89% |
| Nc1nc(N)nc(-c2cccc(Cl)c2Cl)n1 | -6.05% |
| CC(=O)N1CCN(S(=O)(=O)c2cccc(C(=O)Nc3ccccc3N3CCCC3)c2)CC1 | -2.62% |
| O=C(O)[C@H](Cc1ccccc1)NC(=O)N1CCOCC1 | -2.76% |
| O=C(CCNC(=O)c1ccc(Br)cc1)NCc1cccnc1 | -2.13% |
| COc1ccc2c(C(=O)CN3CCN(CCO)CC3)c[nH]c2c1 | -2.19% |
| COc1ccc2[nH]cc(C(=O)CCl)c2c1 | 30.9% |
| CCc1nc(SCC#N)c(C#N)cc1C | -1.52% |
| CNC[C@@H](C)NC[C@@H](Cc1ccccc1)NCCc1ccccc1 | 19.6% |
| CCC[C@H](CN[C@@H](CNC)[C@H](C)O)NCCc1ccc(OC)cc1 | -14.6% |
| CC(Cc1cccc(C(F)(F)F)c1)NCCOC(=O)c1ccccc1 (stereo not drawn) | 12.2% and -11.7% |
| CCC[C@@H](CN[C@@H](CNC)[C@H](C)CC)NCC1CCC(C(C)(C)C)CC1 (stereo partly drawn) | 11.1% |
| CC(CCc1ccccc1)NCc1cccc2ccccc12 (stereo not drawn) | -6.36% |
| COc1ccccc1CCNCc1cccc(C(F)(F)F)c1 | 2.37% |
| Cc1cc(C)n2c(Nc3ccc4c(c3)OCCO4)c(-c3ccccc3)nc2n1 | -10.2% |
| CCCCN1C(=O)C2NN=C(C(=O)OCC)C2C1=O (stereo not drawn) | 8.14% |

| SMILES | inhibition |
| --- | --- |
| Cc1ccc(-n2nc3c(c2NC(=O)c2ccc4c(c2)OCO4)CS(=O)(=O)C3)cc1C | -5.55% |
| COc1ccccc1N1C(=O)c2ccccc2NC1c1cc(OC)c(OC)c(OC)c1 (stereo not drawn) | 2.7% |
| CCc1ccccc1NC(=O)C1CCN(C(=O)c2ccc([N+](=O)[O-])cc2)CC1 | -0.4% |
| O=C(NCc1ccc(OC(F)(F)F)cc1)C1CC2Cn3c(nc4ccccc43)C2N1Cc1ccccc1 (stereo not drawn) | 2.43% |
| N#Cc1c(-c2ccccc2)cc(-c2ccc(O)cc2)nc1N | -7.46% |
| O=C(COC(=O)c1ccccc1[N+](=O)[O-])NC(=O)c1ccccc1 | -0.26% |
| CCNC(=O)Cn1c(=O)c(=O)n(Cc2ccccc2)c2ccc(Cl)cc21 | -13.1% |
| Cc1ccc(CC2CC(=O)N(c3ccc(C)cc3)C2=O)cc1 (stereo not drawn) | 7.02% |
| CCn1c2ccccc2c2cc(NC(=O)CSc3nnc(-c4ccccc4OC)n3N)ccc21 | -0.4% |
| N=c1c2c(-c3ccccc3)c(-c3ccccc3)n(Cc3ccccc3)c2ncn1CCCn1ccnc1 | -3.96% |
| N=c1c2c(-c3ccccc3)c(-c3ccccc3)n(Cc3ccco3)c2ncn1CCCO | 12.1% |
| CCOC(=O)C1=C(CS(=O)(=O)c2ccccc2)NC(=O)NC1c1ccc(OC)c(OC)c1 (stereo not drawn) | -2.15% |
| Cn1c2c(c(=O)n(C)c1=O)CN(Cc1ccc(F)cc1)CN2 | 7.57% |
| Fc1ccc(-c2nc3ccccc3[nH]2)cc1 | -1.08% |
| c1ccc2[nH]c(-c3ccncc3)nc2c1 | 5.01% |
| C#CC[N+](C)(C)CCCCCCCCCC | 2.68% |
| C[N+](C)(C)CCCCCC[N+](C)(C)C | -25.1% |
| C[N+](C)(C)CCCCCCCCCC[N+](C)(C)C | 8.92% |
| CCCCCC[N+](C)(C)CCSSCC[N+](C)(C)CCCCCC | 5.58% |
| CC1CC(=O)Nc2ccccc2N1C(=O)Nc1ccc(F)cc1 (stereo not drawn) | -0.31% |
| Cc1ccc(-c2ccc(C(=O)O)o2)cc1Cl | 6.76% |
| CCOC(=O)C(=CNc1cc(C)ccc1C)C(=O)OCC | -9.72% |
| CCOC(=O)Cc1csc(NC(=O)c2cnc3scc(C)n3c2=O)n1 | -13.9% |
| CN1CCN(C(c2ccccc2)c2ccc(Cl)cc2)CC1 (stereo not drawn) | -4.81% |

| SMILES | inhibition |
| --- | --- |
| CN1CCN(CCOc2cccc(Cl)c2)CC1 | 4.36% |
| O=C(O)c1cc(S(=O)(=O)N2CCN(C(c3ccccc3)c3ccccc3)CC2)ccc1Cl | -2.19% |
| CN1CCN(C(c2ccccc2)c2ccccc2)CC1 | -1.19% |
| Cc1cc(C)cc(C(=O)NCC(=O)OC(C)C(=O)N(C)c2ccccc2)c1 (stereo not drawn) | -2.85% |
| Cc1nc2sc3c(c2c(=O)[nH]1)CCCCC3 | -10.5% |
| Cc1ccccc1-n1ccnc1SCC(=O)NCc1ccco1 | 1.18% |
| O=C(c1ccc(Cl)c(NC2=NC3CS(=O)(=O)CC3S2)c1)N1CCN(c2ccccc2)CC1 (stereo not drawn) | -0.27% |
| Cc1ccc(OCCn2cc(C#N)c3ccccc32)cc1 | -3.38% |
| COc1ccc(F)cc1S(=O)(=O)NC1CC(C)(C)NC(C)(C)C1 | -0.42% |
| CCOc1cccc2sc(=NC(=O)CCS(=O)(=O)c3ccc(F)cc3)n(C)c12 | -5.1% |
| O=C(C1CCCN(S(=O)(=O)c2cccc3nonc23)C1)N1CCN(c2cccc(Cl)c2)CC1 (stereo not drawn) | 2.17% |
| CCCNC(=O)C1CC(=O)N(c2ccc(OCC)cc2)C1 (stereo not drawn) | -4.98% |
| Fc1ccccc1-c1nc(NCc2ccco2)c2ccccc2n1 | -5.43% |
| Cc1cccc(Nc2nc(N)c([N+](=O)[O-])c(NCc3ccco3)n2)c1 | -6.31% |
| COc1cccc(-c2nc(NCc3ccco3)c3ccccc3n2)c1O | -5.74% |
| Cc1cccc(Nc2nc(NCc3ccco3)nc(N)c2[N+](=O)[O-])c1 | -3.95% |
| Oc1ccccc1Nc1nc(NCc2ccccc2)c2ccccc2n1 | 2.95% |
| Cc1ccccc1Nc1nc(NCc2ccco2)c2ccccc2n1 | -14.1% |
| CSc1nc(NCc2ccco2)c2ccccc2n1 | 3.85% |
| COc1ccc(OC)c(Nc2nc(NCc3ccco3)c3ccccc3n2)c1 | -4.32% |
| COc1ccccc1-c1c(C)nn2c(N3CCC4(CC3)OCCO4)cc(C)nc12 | -2.41% |
| O=C(COC(=O)C1CC(=O)N(c2nc(-c3ccccc3)cs2)C1)c1ccccc1 (stereo not drawn) | -9.24% |
| CC(=O)NC(Cc1ccc(N(CCCl)CCCl)cc1)C(=O)NCC(=O)NCC(=O)O (stereo not drawn) | 6.1% |
| Cc1nn(CCCC(=O)NCCCN2CCN(C)CC2)c(=O)c2c1sc1ccccc12 | 11.5% |

| SMILES | inhibition |
| --- | --- |
| Cc1ccc(S(=O)(=O)NCCC(=O)OCc2ccc([N+](=O)[O-])cc2)cc1C | -4.36% |
| COC(=O)c1cc2oc(C)cc2n1CC(=O)N1CCCc2ccccc21 | -6.03% |
| O=C(Nc1ccn(Cc2c(F)c(F)c(F)c(F)c2F)n1)c1cccc(Cn2cc([N+](=O)[O-])cn2)c1 | -7.4% |
| CCc1cccc(C)c1NC(=O)c1cccnc1 | -4.39% |
| O=C1C(Cl)=C(NCCN2CCCCC2)C(=O)c2ccccc21 | -2.93% |
| Nc1nc(Nc2ccccc2)nc(NCc2ccco2)c1[N+](=O)[O-] | 3.06% |
| Cc1ccc(Nc2nc(NCc3ccco3)c3ccccc3n2)cc1 | 5.88% |
| O=C(OCC(=O)N(Cc1ccccc1)Cc1ccccc1)c1ccccc1NCCO | -4.63% |
| CSc1nc2c(c(=O)[nH]1)C(c1ccc(C(F)(F)F)cc1)CC(=O)N2 (stereo not drawn) | 6.77% |
| CNc1oc(-c2cccs2)nc1S(=O)(=O)c1ccccc1 | -10% |
| COc1ccc(C(OCC(O)CN(C)C2CCCCC2)c2ccc(OC)cc2)cc1 (stereo not drawn) | -25.4% |
| O=C(N/N=C/c1ccc(Cl)s1)C(O)c1ccccc1 (stereo not drawn) | -6.88% |
| O=C(N/N=C/c1ccc(Br)s1)c1ccccc1[N+](=O)[O-] | -8.63% |
| Cc1ccc(/C=N/NC(=O)C(O)c2ccccc2)o1 (stereo not drawn) | 1.91% |
| Cc1ccc(NC(C)C(=O)N/N=C/c2ccc([N+](=O)[O-])s2)cc1 (stereo not drawn) | -1.13% |
| O=C(N/N=C/c1ccc([N+](=O)[O-])s1)c1ccccc1 | 6.9% |
| O=C(N/N=C/c1ccc([N+](=O)[O-])s1)c1cccc(Br)c1 | -0.18% |
| Cc1cc(C(=O)N/N=C/c2ccc([N+](=O)[O-])s2)c2ccccc2n1 | 4.3% |
| O=C(N/N=C/c1ccc(-c2ccc([N+](=O)[O-])cc2)o1)C(O)c1ccccc1 (stereo not drawn) | -3.63% |
| O=C(c1cc2ccccc2cc1O)N1CCN(c2ccc([N+](=O)[O-])cc2)CC1 | 6.8% |
| O=C(NCCCSc1ccccc1)c1ccc(=O)[nH]c1 | -9.17% |
